# Bioassay records (PubChem)
# Hedgehog inh = Hedgehog pathway signaling inhibitors, primary screen, luminescence, Shh-LIGHT2 cells, Gli-luciferase; Shh-LIGHT2 Gli-luciferase reporter, 30 h; inhibition, % (test concentration not listed); 22,000 tested, 2.1% active;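 active = mean inhibition across valid replicates above about 65%, limit read from the data; inconclusive = mean under the limit, yet half or more replicates past it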;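 note: pathway switched on by Shh-conditioned medium diluted 1 in 25 in low serum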
# MITF inh = inhibitors of MITF, primary screen, MITF inhibitor project, cell-based, luminescence; TRPM1 promoter luciferase, 24 h; inhibition, % (concentration not given with the values); 37,000 tested, 0.28% active; AID 2240, 2010; in the data active = inhibition above about 85%; inconclusive = no clear call, values can overlap the other calls; inactive = below about 68%;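 note: human melanocyte line stably carrying TRPM1 promoter luciferase reporter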
# NOMO-1 viab = NOMO-1 AML cell viability reduction, primary screen, STK33 inhibitor project, CellTiter-Glo luminescence | NOMO-1 AML viability, 72 h | inhibition, % (test concentration not listed) | 37,000 tested, 7.5% active; in the data active = inhibition above about 80%; inconclusive = no clear call, values can overlap the other calls
# The depositor's hits bear a star; ? = inconclusive; . = no result given. In the library only some 8.1% were active in any assay of this set; here they are far more common.
SMILES,Hedgehog inh,MITF inh,NOMO-1 viab
Cc1ccc(N(CC(O)Cn2c3ccccc3c3ccccc32)S(C)(=O)=O)cc1 (stereo not given),.,31,44
Cc1ccc(NC(=O)CSc2n[nH]c(N)n2)cc1Cl,.,-10,18
C[C@H]1CN([C@@H](C)CO)C(=O)c2cc(NC(=O)Nc3ccc(C(F)(F)F)cc3)ccc2O[C@@H]1CN(C)Cc1ccc(-c2ccccc2)cc1,.,1,107*
CC(C)c1ccccc1Oc1coc2cc(OCC(=O)Nc3ccccc3F)ccc2c1=O,.,-4,28
COc1ccc(OC)c(S(=O)(=O)N(C)CC(=O)Nc2ccc(C(F)(F)F)cc2)c1,.,19,10
Cn1nc(OC(C)(C)C(=O)Oc2ccc(Cl)cc2Cl)cc1C(F)(F)F,1,-10,33
C[C@@H]1CCCCO[C@@H](CN(C)S(C)(=O)=O)[C@@H](C)CN([C@H](C)CO)C(=O)c2cc(NS(=O)(=O)c3ccc(F)cc3)ccc2O1,74*,1,15
CN1CCCCC1CCN1c2ccccc2Sc2ccc(S(C)=O)cc21 (stereo not given),40,-9,20
CC1CN(c2nc3ccccc3nc2SCC(=O)Nc2ccccc2)CC(C)O1 (stereo not given),-36,-12,88*
Cc1cc([N+](=O)[O-])ccc1NC(=O)CSc1n[nH]c(-c2ccc(Cl)cc2)n1,.,67,29
C[C@@H]1CN([C@@H](C)CO)C(=O)c2cccc(NS(=O)(=O)c3ccc(Cl)cc3)c2O[C@@H]1CN(C)Cc1ccc(-c2ccccc2)cc1,?,5,115*
C[C@H](CO)N1C[C@H](C)[C@H](CN(C)C(=O)Nc2ccccc2)Oc2c(NC(=O)CCCCCC(=O)Nc3ccccc3N)cccc2C1=O,.,-23,5
Cc1cc(-c2ccccc2)nc(SCC(=O)Nc2ccc(I)cc2)n1,.,3,-1
CS(=O)(=O)N1CCN(CC(O)Cn2c3ccc(Cl)cc3c3cc(Cl)ccc32)CC1 (stereo not given),.,-10,20
COc1cc(NC(=O)C(C)N2C(=O)C3CC=C(Cl)CC3C2=O)ccc1[N+](=O)[O-] (stereo not given),.,-7,27
CCCCCCCC(=O)CCc1ccc(O)c(OC)c1,-15,.,.
CN(CC(=O)Nc1ccc(F)c(Cl)c1)S(=O)(=O)c1ccc2ccccc2c1,.,17,14
C=C1[C@H]2CC[C@@]3(C)[C@H](c4ccoc4)OC(=O)C[C@]13O[C@H]1C[C@H](O)C(C)(C)[C@H](CC(=O)OC)[C@]12C,-34,-36,5
O=C(CSc1nc2ccccc2nc1N1CCCC1)Nc1ccccc1,-26,-60,43
C[C@@H]1CCCCO[C@@H](CN(C)S(=O)(=O)c2ccc(Cl)cc2)[C@@H](C)CN([C@H](C)CO)C(=O)c2cc(NS(=O)(=O)c3cccs3)ccc2O1,49,20,57
C[C@@H]1CN([C@H](C)CO)C(=O)c2cccc(NC(=O)Nc3ccccc3)c2O[C@@H]1CN(C)Cc1ccc(Cl)c(Cl)c1,25,12,?
C[C@H]1CN([C@@H](C)CO)C(=O)Cc2cc(NS(C)(=O)=O)ccc2O[C@H]1CN(C)Cc1ccc(C(=O)Nc2ccccc2N)cc1,.,7,84*
Cc1c(NC(=O)CN(c2cc(Cl)c(Cl)cc2Cl)S(C)(=O)=O)cccc1[N+](=O)[O-],.,19,16
C[C@@H]1CCCCO[C@H](CN(C)Cc2ccccc2)[C@@H](C)CN([C@H](C)CO)C(=O)c2cc(NC(=O)Nc3ccc(C(F)(F)F)cc3)ccc2O1,.,-1,104*
C[C@H]1CN([C@@H](C)CO)C(=O)c2cccc(NC(=O)C3CC3)c2O[C@H]1CN(C)S(=O)(=O)c1ccc(Cl)cc1,90*,4,-8
SMILES,Hedgehog inh,MITF inh,NOMO-1 viab
CC1(C)N=C(NC(=O)NC(=O)c2ccccc2Cl)N(c2ccccc2)O1,-30,-17,2
Cc1ccnc(NC(c2ccc([N+](=O)[O-])cc2)c2ccc3ccc(C)nc3c2O)c1 (stereo not given),.,63,118*
CC1Oc2ccccc2OC1(O)c1ccc(Br)cc1 (stereo not given),17,17,106*
CC(C)=CCOc1cc2oc(=O)ccc2cc1O,7,7,109*
COC(=O)c1ccc(OCC(O)Cn2c(C)nc3ccccc32)cc1 (stereo not given),.,71,68
CC(=O)Nc1ccc(NC(=O)CN(c2ccc(Cl)c(C(F)(F)F)c2)S(C)(=O)=O)cc1,.,7,99*
Cc1sc2ncnc(SCC(=O)Nc3cccc(C(F)(F)F)c3)c2c1C,.,3,-3
CCn1c(SCC(=O)Nc2cccc(Cl)c2)nnc1-c1ccco1,.,7,6
CCCCCC(O)CC(O)CCc1ccc(O)c(OC)c1 (stereo not given),-34,.,.
C[C@@H]1CN([C@@H](C)CO)C(=O)Cc2cc(NC(=O)Nc3cccc4ccccc34)ccc2O[C@@H]1CN(C)Cc1ccc(Cl)c(Cl)c1,21,47,129*
C[C@H](CO)N1C[C@H](C)[C@H](CN(C)Cc2ccc(C(=O)Nc3ccccc3N)cc2)Oc2ccc(NC(=O)NC3CCCCC3)cc2C1=O,.,-23,98*
O=C(Nc1ccccc1)C(F)(F)F,-13,-11,14
COc1ccc(S(=O)(=O)N(C)CC(N)=O)cc1Cl,.,-13,0
O=C(CSc1nnc(-c2ccccc2O)n1-c1ccccc1)Nc1ccc(Cl)c(C(=O)O)c1,.,-20,0
C[C@H]1CN([C@@H](C)CO)C(=O)c2cc(NC(=O)Nc3ccc(F)cc3)ccc2O[C@H]1CN(C)Cc1ccccc1,.,-4,14
C[C@@H]1CN([C@@H](C)CO)C(=O)c2cc(NC(=O)Nc3ccc(F)cc3)ccc2O[C@H]1CN(C)Cc1ccccc1,.,1,17
Cc1cccc(NC(c2ccccc2)c2ccc3ccc(C)nc3c2O)n1 (stereo not given),.,39,102*
C=CCc1ccc(O[C@@H]2O[C@H](CO[C@@H]3O[C@@H](C)[C@H](O)[C@@H](O)[C@H]3O)[C@@H](O)[C@H](O)[C@H]2O)c(O)c1,-5,-8,7
C[C@@H]1CN([C@@H](C)CO)C(=O)c2cccc(NC(=O)C3CC3)c2O[C@@H]1CN(C)Cc1ccc(C(=O)Nc2ccccc2N)cc1,.,4,128*
Cc1ccc(-c2nnc3c4ccccc4c(C)nn23)cc1S(=O)(=O)NC1CCCCC1,.,8,33
CC(=O)OC(C)(C)/C=C/C(=O)[C@](C)(O)[C@H]1C(O)C[C@@]2(C)[C@@H]3CC=C4[C@@H](C=C(O[C@@H]5O[C@H](CO)[C@@H](O)[C@H](O)[C@H]5O)C(=O)C4(C)C)[C@]3(C)C(=O)C[C@]12C (stereo not given in full),19,-3,117*
CNS(=O)(=O)c1cc(-c2nnc(Nc3ccc(NC(C)=O)cc3)c3ccccc23)ccc1C,.,-6,3
C[C@H]1CN([C@@H](C)CO)C(=O)Cc2cc(NC(=O)Nc3ccc4c(c3)OCO4)ccc2O[C@@H]1CN(C)Cc1ccc(C(F)(F)F)cc1,-41,1,?
CC(C)C1=CCC(C)/C(=C\c2ccc(Cl)cc2)C1=O (stereo not given),.,-27,4
Cc1cc(N(CC(=O)Nc2cccc([N+](=O)[O-])c2)S(C)(=O)=O)ccc1Br,.,22,14
